Screens (PubChem)
HT1080NT lethal – qHTS for induction of synthetic lethality in tumor cells producing 2HG: qHTS for the HT-1080-NT fibrosarcoma cell line; Potency, µM (titrated, usually from 46.1 µM), usual class: cytotoxic; HT-1080-NT fibrosarcoma viability, CellTiter-Glo ATP luminescence, 48 h; actives 1.6% (n = 360,000);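 note: NT is the 2HG producing partner of a matched IDH1 knockdown line; nearly all actives have a fitted effect of over 55% in size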
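Viability by CellTiter-Glo luminescence after 48 h compound exposure at 37C of HT-1080-NT cells (750/well, RPMI, 5% FBS). % activity scaled between DMSO wells and medium-only wells, then curve-fitted and categorized by curve class.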
IL-1B inflam inh – qHTS for Inhibitors of Inflammasome Signaling: IL-1-beta AlphaLISA Primary Screen; THP-1 LPS/ATP IL-1B secretion, AlphaLISA, 16 h; stronger effect = lower value; activity change, % at 57.5 µM; actives 4.7% (n = 360,000); AID 743279, 2014; in the data active = activity change below about -50%; inconclusive = mostly about -30% to -49%
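THP-1 cells pretreated 1 hr with compounds (up to 57.5 uM final), then stimulated with LPS (250 ng/mL final) plus ATP (1.25 mM final); secreted IL-1B measured by AlphaLISA after 16 hr, decreased signal indicating inhibition.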
HT1080 IDH1KD tx – qHTS for induction of synthetic lethality in tumor cells producing 2HG: qHTS for the HT-1080-IDH1KD cell line. HT-1080 IDH1 knockdown viability, ATP luminescence, 48 h. Potency, µM (titrated, usually from 46.1 µM), actives largely listed as cytotoxic. actives 2% (n = 360,000)
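% activity derives from luminescence (CellTiter-Glo), normalised to DMSO and no-cell wells. HT-1080-IDH1KD cells, 750/well, had 48 h compound exposure at 37 °C.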
DT40 TDP1 CPT – qHTS for Inhibitors of human tyrosyl-DNA phosphodiesterase 1 (TDP1): qHTS in cells in presence of CPT. chicken DT40 Tdp1-/-;hTDP1 cells + 20 nM CPT, ATP luminescence, 48 h. Potency, µM (series often up to 46.2 µM), usual class: inhibitors. actives 12% (n = 420,000). AID 686979, 2013; note: nearly all actives have a fitted effect of over 55% in size
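Chicken DT40 Tdp1-/- cells complemented with human TDP1, 400 cells/well, exposed to compounds plus 20 nM camptothecin for at least 48 h at 37 C; viability read as ATP content by CellTiter-Glo luminescence.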
DT40 TDP1 no CPT – qHTS for Inhibitors of human tyrosyl-DNA phosphodiesterase 1 (TDP1): qHTS in cells in absence of CPT. Potency, µM (series often up to 46.2 µM), hits mostly inhibitors. actives 15% (n = 420,000). DT40 Tdp1-/- hTDP1 cells, no CPT, ATP luminescence, 48 h; note: nearly all actives have a fitted effect of over 55% in size
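Cells were dispensed at 400 per well, compounds added by pin tool, plates incubated ≥48 hr at 37 °C, then CellTiter-Glo added for 30 min at room temperature before luminescence reading. Line: DT40 Tdp1-/- complemented with hTDP1; camptothecin omitted.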
Each line names hits and unclear results; the compound was inactive in the other large screens. Hits are enriched below; roughly 19% of the tested compounds scored in any of these assays. Unless noted, calls come from the whole dose curve; as a rule, active = well fitted curve in the direction sought with a large enough effect; inconclusive = small, poorly fitted or top-dose-only effect, or another doubt; inactive = no such curve, though single readings can be large; an effect the other way counts as inactive or inconclusive.

O=C(Nc1ccc2snnc2c1)Nc1cccc2ccccc12	HT1080NT lethal inconclusive, HT1080 IDH1KD tx inconclusive, DT40 TDP1 CPT 23µM, DT40 TDP1 no CPT inconclusive
CCOC(=O)[C@]12CCCC=C1N(Cc1ccc(Cl)cc1Cl)C(=O)[C@H](CC(=O)NCc1ccc(C)o1)C2	HT1080NT lethal inconclusive, HT1080 IDH1KD tx inconclusive, DT40 TDP1 CPT inconclusive, DT40 TDP1 no CPT inconclusive
COc1cc(/C=C2/C(=O)ON=C2C)cc(Cl)c1O	DT40 TDP1 CPT 18µM, DT40 TDP1 no CPT inconclusive
COc1ccc(C(=O)/C=C/c2cn(CN3CCN(C)CC3)c3ccccc23)cc1	IL-1B inflam inh -68, HT1080 IDH1KD tx inconclusive, DT40 TDP1 no CPT inconclusive
Cc1c(Cl)cccc1NC(=O)c1ccc2c(c1)CCCN2S(C)(=O)=O	none (no result: HT1080NT lethal, IL-1B inflam inh, HT1080 IDH1KD tx)
COCCNc1oc(-c2ccc(Cl)cc2)nc1C#N	IL-1B inflam inh -55.9
O=C(NCc1ccco1)C(c1ccc(F)cc1)N(C(=O)Cc1cccs1)c1cccnc1 (configuration not stated)	none
O=C(NC(=O)c1c(F)cccc1F)Nc1cccc(Oc2ncc(Cl)cn2)c1	DT40 TDP1 CPT inconclusive, DT40 TDP1 no CPT 5.8µM
Cc1ccc(C)c(-n2nnnc2Sc2nc([N+](=O)[O-])nn2C)c1	DT40 TDP1 CPT inconclusive, DT40 TDP1 no CPT inconclusive
CC(C)CC(=O)Nc1cc(NC(=O)CC(C)C)cc(C(=O)NC(C)(C)C)c1	none
Oc1ccccc1C(=S)N1CCN(C(=S)c2ccccc2O)CC1	none
O=c1[nH]c(NC2CCCCC2)c([N+](=O)[O-])c(=O)[nH]1	none
COc1cc(OC)nc(Oc2ccccc2C(=O)Oc2ccc(Cl)cc2)n1	DT40 TDP1 CPT inconclusive, DT40 TDP1 no CPT 16µM
COc1ccc(-c2nc(N3CCCCCC3)sc2C(=O)c2ccccc2)cc1	DT40 TDP1 CPT inconclusive, DT40 TDP1 no CPT 23.1µM
Cc1cnc(Nc2nc3ccccc3o2)nc1C(=O)Nc1cccc(C(F)(F)F)c1	DT40 TDP1 CPT 23µM, DT40 TDP1 no CPT 21µM
Cc1ccc(Cn2cc(-c3ccccc3)nn2)cc1	DT40 TDP1 CPT inconclusive, DT40 TDP1 no CPT inconclusive
O=C(O)CCC(=O)CCC(=O)c1ccc(Cl)cc1	none
CCN(C(=O)CSc1ncn[nH]1)C1CCCCC1	none
COc1ccccc1NC(=O)Cn1c(=O)n(CCc2c[nH]c3ccccc23)c(=O)c2cccnc21	DT40 TDP1 CPT inconclusive
COc1cc(OC)c2cc(C(=O)N/N=C/c3cccc(OC)c3O)[nH]c2c1	HT1080NT lethal inconclusive, HT1080 IDH1KD tx 9.2µM, DT40 TDP1 CPT 15µM, DT40 TDP1 no CPT 6.5µM
COc1cccc(CNC(=O)c2cccc(NC(=O)c3nsc4ccccc34)c2)c1	DT40 TDP1 CPT inconclusive, DT40 TDP1 no CPT 21µM (no result: HT1080NT lethal, IL-1B inflam inh, HT1080 IDH1KD tx)
COc1ccccc1-c1nn2c(-c3cc(-c4ccccc4)n[nH]3)nnc2s1	DT40 TDP1 CPT 6.31µM, DT40 TDP1 no CPT 4.47µM (no result: HT1080NT lethal, IL-1B inflam inh, HT1080 IDH1KD tx)
COc1cccc(NC(=O)Nc2nc(-c3ccc(OC)c(OC)c3)cs2)c1	HT1080NT lethal 11.6µM, IL-1B inflam inh -104.4, HT1080 IDH1KD tx 7.31µM, DT40 TDP1 CPT 18.4µM, DT40 TDP1 no CPT 7.31µM
O=C(NCc1ccco1)c1cc(S(=O)(=O)N2CCCc3ccccc32)ccc1Cl	DT40 TDP1 CPT 15µM, DT40 TDP1 no CPT 13µM
Cn1c(=N)n(CC(O)c2cccc3ccccc23)c2ccccc21 (configuration not stated)	HT1080NT lethal 23µM, IL-1B inflam inh inconclusive, DT40 TDP1 CPT 15µM, DT40 TDP1 no CPT 13µM
CO[C@]1(NC(=O)C(C(=O)O)c2ccc(O)cc2)C(=O)N2C(C(=O)O)=C(CSc3nnnn3C)COC21 (some centres not stated)	none (no result: HT1080NT lethal, IL-1B inflam inh, HT1080 IDH1KD tx)
Cc1cc(Nc2ccc(F)cc2)c2ccccc2n1	DT40 TDP1 CPT inconclusive, DT40 TDP1 no CPT inconclusive
COc1cc(-c2noc(C)c2C#Cc2nccn2C)cc(OC)c1OC	HT1080NT lethal inconclusive, HT1080 IDH1KD tx inconclusive, DT40 TDP1 CPT 16µM, DT40 TDP1 no CPT 13µM
O=C1CC(c2ccccc2)=NN1c1ccccc1	HT1080NT lethal inconclusive, IL-1B inflam inh -82, DT40 TDP1 CPT inconclusive, DT40 TDP1 no CPT 15µM
CCOc1ccc(CCNC(=O)C2CCN(S(=O)(=O)N3CCC(C)CC3)CC2)cc1OCC	DT40 TDP1 CPT inconclusive, DT40 TDP1 no CPT inconclusive
Cc1ccc(C2c3[nH]c4ccccc4c3C[C@H]3C(=O)N(c4ccccc4C(=O)N4CCC[C@H]4C(=O)O)C(=O)N23)cc1 (some centres not stated)	none
Cc1nc2ccccc2cc1C(=O)NCc1ccco1	DT40 TDP1 CPT inconclusive, DT40 TDP1 no CPT inconclusive
Cn1c(NCCO)nc2c1c(=O)n(Cc1ccc(F)cc1)c(=O)n2C	none
O=C(NCCCN1CCOCC1)c1ccc(Cl)c([N+](=O)[O-])c1	none
CN(C)c1ncnc2c1ncn2C1CCCO1 (configuration not stated)	none
O=c1cc(N2CCC(Cc3ccccc3)CC2)[nH]c(=O)n1C1CCCCC1	DT40 TDP1 CPT inconclusive, DT40 TDP1 no CPT 16.4µM
CC1(Oc2cnc(Cl)c3ccccc23)CCN(Cc2ccc(OC(F)(F)F)cc2)C1 (configuration not stated)	DT40 TDP1 CPT inconclusive, DT40 TDP1 no CPT inconclusive
CC(=O)c1ccc(NC(=O)c2cc3sccc3n2Cc2ccc(Cl)cc2)cc1	DT40 TDP1 CPT 16µM, DT40 TDP1 no CPT 16µM (no result: HT1080NT lethal, IL-1B inflam inh, HT1080 IDH1KD tx)
COc1ccccc1CCNC(=O)CN1C(=O)c2ccccc2S1(=O)=O	none
CCOC(=O)C(=O)NCC(c1cccs1)S(=O)(=O)c1ccc(F)cc1 (configuration not stated)	none
COc1ccc(CCNC(=O)C(=O)NCC(c2cccnc2)N2CCN(c3ccccc3)CC2)cc1 (configuration not stated)	DT40 TDP1 CPT 23.1µM, DT40 TDP1 no CPT 18.4µM (no result: HT1080NT lethal, IL-1B inflam inh, HT1080 IDH1KD tx)
